Source: PubChem
This is a sample that favours compounds with a hit; in the whole collection about 7.3% have one here.
Tau fluor cs: counter-screen for tau fibril formation inhibitors; 280,000 tested, 0.93% active; Potency, µM (doses to about 57.7 µM); tau K18 P301L Alexa594 fluorescence, heparin fibrillization; AID 1463; note: nearly all actives have a fitted effect of over 55% in size
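Human K18 P301L tau (15 uM unlabeled plus 0.24 uM Alexa 594-labeled, final) in 100 mM sodium acetate pH 7 was mixed with compound and 20 uM heparin and incubated 6 hr at 37 C.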
Tau FP inhib: blocks human tau fibril formation measured by polarization; Potency, µM (series often up to 57.7 µM), most hits filed as inhibitors; K18 P301L tau heparin fibrillization, Alexa594 FP, 6 h; AID 1468; P10636; 280,000 tested, 0.39% active; note: nearly all actives have a fitted effect of over 55% in size
Target sequence (P10636 561-689 P618L limits assumed): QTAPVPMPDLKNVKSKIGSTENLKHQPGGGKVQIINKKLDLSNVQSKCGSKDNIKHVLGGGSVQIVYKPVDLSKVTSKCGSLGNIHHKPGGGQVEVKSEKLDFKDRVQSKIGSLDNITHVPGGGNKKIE
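K18 P301L tau (15 uM unlabeled/0.24 uM Alexa 594-labeled, final) + compound + heparin 20 uM final; 100 mM NaOAc pH 7; 6 hr 37 C; ThT 30 uM final added, 1 hr RT; FP ex 555/em 632 nm.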
Tau ThT inhib: tau fibrillization inhibition (ThT binding); P10636; Potency, µM (series often up to 57.4 µM), most hits filed as inhibitors; recombinant tau K18 P301L (four-repeat tau fragment), heparin-induced fibrillization, ThT fluorescence; 270,000 tested, 2.1% active; note: nearly all actives have a fitted effect of over 55% in size
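K18 P301L tau (15 uM + 0.24 uM Alexa 594-tagged), heparin 20 uM, NaOAc pH 7, 6 h 37 C; ThT 30 uM, 1 h RT, ex 450/em 510 nm.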
RORg inh: blocks mouse ROR gamma transcriptional activity; 310,000 tested, 5.4% active; AID 2551; P51450; Drosophila S2 Gal4-RORgamma UAS-luciferase reporter, 20 h; Potency, µM (doses to about 53.6 µM), usual class: inhibitors; note: nearly all actives have a fitted effect of over 60% in size
Target sequence (P51450 whole entry, looked up, the tested form may be a part): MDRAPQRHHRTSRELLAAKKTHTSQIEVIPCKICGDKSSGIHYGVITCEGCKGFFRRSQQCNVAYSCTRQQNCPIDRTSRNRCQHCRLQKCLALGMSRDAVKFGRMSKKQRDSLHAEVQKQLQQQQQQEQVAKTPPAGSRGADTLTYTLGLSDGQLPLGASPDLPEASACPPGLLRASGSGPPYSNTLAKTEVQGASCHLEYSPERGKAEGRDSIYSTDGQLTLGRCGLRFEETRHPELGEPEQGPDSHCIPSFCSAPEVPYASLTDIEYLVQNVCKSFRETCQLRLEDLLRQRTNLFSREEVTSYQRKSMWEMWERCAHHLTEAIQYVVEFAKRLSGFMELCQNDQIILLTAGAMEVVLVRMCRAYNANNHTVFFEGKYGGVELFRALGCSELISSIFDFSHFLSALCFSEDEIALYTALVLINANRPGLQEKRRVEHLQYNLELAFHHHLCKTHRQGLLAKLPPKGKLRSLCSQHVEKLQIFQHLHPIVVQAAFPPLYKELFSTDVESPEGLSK
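Luminescence from a UAS-regulated Photinus luciferase reporter in stably transfected Drosophila Schneider cells is measured; decreased signal marks ROR gamma inhibition. Fusion expression is induced by 700 uM copper sulfate for 20 hr.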
VP16 counter: inhibits Gal4-VP16 luciferase reporter, ROR gamma counter-screen. Potency, µM (highest dose often 53.6 µM), usual class: inhibitors. 310,000 tested, 3.5% active. Drosophila S2 Gal4-VP16 UAS-luciferase, luminescence, 20 h;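 note: Gal4-VP16 expression switched on by copper sulfate through the metallothionein promoter; nearly all actives have a fitted effect of over 50% in size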
Of the large screens only hits and unclear results are named; the others gave an inactive call; [ ] = another dose, or the depositor's remark. Calls come from the whole dose curve; as a rule, active = well fitted curve in the direction sought with a large enough effect; inconclusive = small, poorly fitted or top-dose-only effect, or another doubt; inactive = no such curve, though single readings can be large; an effect the other way counts as inactive or inconclusive.

Oc1ccc2c(c1)OCO2	none (no result: Tau fluor cs, Tau FP inhib, Tau ThT inhib)
C/C(=N\NC(=S)Nc1ccc(F)cc1)c1ccc2c(c1)OCCO2	Tau fluor cs inconclusive, Tau ThT inhib inconclusive, RORg inh 1.26µM, VP16 counter 3.98µM
Cc1ccc(C)c(OCc2nnc(N)s2)c1	RORg inh 12.6µM
O=C(N/N=C/c1cc(Br)c(Br)o1)C(O)c1ccccc1 (configuration not stated)	Tau ThT inhib inconclusive
Nc1cccc2c1C(=O)N(C(=O)/C=C/c1ccc(F)cc1)C2=O	Tau FP inhib inconclusive, Tau ThT inhib 25.1µM, RORg inh 12.6µM
O=C(CCl)N1N=C(c2cccs2)CC1c1ccco1 (configuration not stated)	Tau ThT inhib inconclusive, RORg inh 11.2µM, VP16 counter inconclusive
Cc1ccccc1OCC(=O)Nc1ccc(-c2nc3ccccc3o2)cc1	Tau FP inhib inconclusive, Tau ThT inhib inconclusive (no result: RORg inh, VP16 counter)
COc1cccc(NC(=S)N2CCCN(Cc3ccc(F)cc3)C2)c1	Tau fluor cs inconclusive, RORg inh 3.5µM, VP16 counter inconclusive
COc1ccc(-c2nc3cnc(N4CCNCC4)nc3n(Cc3ccc(F)cc3)c2=O)cc1	none (no result: Tau fluor cs, Tau FP inhib, Tau ThT inhib)
COc1ccc(-n2nc3c(N4CCC(C(=O)NCC(C)c5ccccc5)CC4)nnc(C)c3c2C)cc1 (configuration not stated)	VP16 counter 20µM (no result: Tau fluor cs, Tau FP inhib, Tau ThT inhib)
CN(C)c1ccc(/C=N/N=C2/NC(=O)/C(=C/c3ccc([N+](=O)[O-])cc3)S2)cc1	Tau ThT inhib inconclusive, RORg inh 2.8µM, VP16 counter inconclusive
CCOC(=O)c1ccc(NC(=S)Nc2ccc(C)cc2)cc1	RORg inh 12.6µM, VP16 counter inconclusive
COc1ccc2oc(-c3ccc(O)cc3)cc(=O)c2c1	Tau fluor cs inconclusive, Tau ThT inhib inconclusive, RORg inh 25.1µM, VP16 counter 25.1µM
Cc1cccc(/N=C/c2c(O)ccc3oc4c(c23)CCCC4)n1	Tau ThT inhib inconclusive
Cc1cc(S(=O)(=O)C(CNC(=O)COc2ccc(Cl)cc2)c2cccs2)ccc1F (configuration not stated)	Tau ThT inhib inconclusive (no result: RORg inh, VP16 counter)
Fc1ccc(NC(=S)N2CCc3ccccc32)cc1	RORg inh 11.2µM, VP16 counter inconclusive (no result: Tau fluor cs, Tau FP inhib, Tau ThT inhib)
Nc1nc2ccc([N+](=O)[O-])c(N)c2s1	Tau fluor cs inconclusive, Tau FP inhib inconclusive, Tau ThT inhib 11.2µM
O=C(CSc1nc2ccccc2c2nc(-c3ccccc3)nn12)Nc1ccc(F)cc1	none (no result: RORg inh, VP16 counter)
O=[N+]([O-])c1cc([N+](=O)[O-])c(Oc2cc(Cl)ccc2Cl)cc1NC1CCCCCCC1	none (no result: Tau fluor cs, Tau FP inhib, Tau ThT inhib)
COc1ccc(C(=O)OCC(=O)c2ccc(C3CCCCC3)cc2)cc1	Tau FP inhib inconclusive
CCOC(=O)c1ccc(CN(Cc2ccc(F)cc2)S(=O)(=O)c2ccc(F)c(C(=O)Nc3ccc(Cl)cc3F)c2)cc1	none (no result: RORg inh, VP16 counter)
O=C1C2CCCCC2C(=O)N1c1ccc(NC2CCCCC2)c([N+](=O)[O-])c1 (configuration not stated)	Tau ThT inhib inconclusive
Cc1cccc(/N=C/c2sc3ccccc3c2O)n1	Tau fluor cs 25µM[fluorescent], Tau FP inhib inconclusive, Tau ThT inhib 5.6µM
Oc1cc2c(cc1O)[C@H]1c3ccc(O)c(O)c3OC[C@@]1(O)C2	Tau fluor cs inconclusive, Tau FP inhib inconclusive, Tau ThT inhib 17.8µM, RORg inh inconclusive
COc1ccc(C(=O)N2CCN(Cc3cc(=O)n4nc(-c5ccccc5C)sc4n3)CC2)cc1OC	none (no result: RORg inh, VP16 counter)
COc1ccc(NC(=S)N2CCCN(Cc3cccc(Cl)c3)C2)cc1	Tau fluor cs inconclusive, RORg inh 13µM
CC(C)(C)c1ccc(C(=O)NC(Cc2c[nH]c3ccccc23)C(=O)OCC(=O)c2ccc(Cl)cc2)cc1 (configuration not stated)	Tau fluor cs inconclusive (no result: RORg inh, VP16 counter)
Cc1ccc(-c2onc3ccc(C4(C)OCCO4)cc23)cc1	none
COc1cc(C2C(=O)N(C3CCCCC3)CC(=O)N2CCC2=CCCCC2)ccc1OC(C)C (configuration not stated)	none (no result: RORg inh, VP16 counter)
CC(C)CC(=O)NC(NC(=S)Nc1sc2c(c1C#N)CCCC2)C(Cl)(Cl)Cl (configuration not stated)	Tau fluor cs inconclusive, Tau ThT inhib inconclusive, RORg inh 10µM, VP16 counter inconclusive
NC(=S)N/N=C/c1ccc(-c2ccc([N+](=O)[O-])cc2)o1	Tau fluor cs inconclusive, Tau FP inhib inconclusive, Tau ThT inhib 7.9µM, RORg inh 7.1µM, VP16 counter inconclusive
O=C1c2cccc3cccc(c23)C(=O)N1OS(=O)(=O)c1ccccc1	Tau fluor cs inconclusive, Tau FP inhib inconclusive
O=C1OC(c2ccccc2)=N/C1=C\C=C\c1ccco1	Tau ThT inhib 14.1µM
COc1ccc(CC(=O)N2N=C(C)CC2(O)c2cccnc2)cc1 (configuration not stated)	none
CC/C(=N\NC(N)=O)c1ccc(OC)c(OC)c1	none
Cc1cccc(C)c1NC(=S)N1CCCN(Cc2ccc(F)cc2)C1	RORg inh 14µM
Cc1cccc(C(=O)NNC2=C(C(=O)C(F)(F)F)CCC2)c1O	Tau FP inhib inconclusive, Tau ThT inhib inconclusive, RORg inh 6.31µM, VP16 counter 10µM
O=C(Nc1nc(-c2ccc(Cl)s2)cs1)c1ccco1	Tau fluor cs inconclusive, Tau ThT inhib inconclusive
CCOCCCNC(=S)NCCNc1nc2c(C)cccc2cc1C#N	RORg inh 0.25µM, VP16 counter 3.2µM
COc1ccc(/C=C\c2onc(C)c2S(=O)(=O)N2CCC(C(=O)Nc3ccc(F)cc3F)CC2)cc1	Tau FP inhib inconclusive (no result: RORg inh, VP16 counter)
COc1ccc(C(=O)Nc2ccc(S(=O)(=O)N3CCOCC3)cc2)cc1OC	none
CCN1CCN(c2cc(C)c3cc(NC(=S)N4CCN(c5ccccc5)CC4)ccc3n2)CC1	Tau ThT inhib inconclusive, RORg inh inconclusive
O=C(COC(=O)[C@H](Cc1c[nH]c2ccccc12)NC(=O)c1ccc(Cl)cc1)Nc1ccc2c(c1)OCO2	Tau fluor cs 8.91µM[quencher], Tau ThT inhib inconclusive
Nc1nc(C2CC2)c(Sc2sc(N)nc2C2CC2)s1	Tau fluor cs inconclusive, Tau ThT inhib 17.8µM
O=C(Nc1ccc(F)cc1)c1nc(S(=O)(=O)Cc2ccccc2)ncc1Cl	VP16 counter 7.94µM (no result: Tau fluor cs, Tau FP inhib, Tau ThT inhib)
COc1ccc(-n2nc3c(N4CCC(C(=O)NCCc5ccccc5)CC4)nnc(C)c3c2C)cc1	Tau FP inhib inconclusive (no result: RORg inh, VP16 counter)
COc1cc(NC(C)=O)c2ncccc2c1[N+](=O)[O-]	RORg inh 4µM, VP16 counter inconclusive
CCCCC[n+]1ccn(C2=C([O-])c3ccccc3C(=O)/C2=N\S(=O)(=O)c2ccccc2)c1	Tau ThT inhib inconclusive, RORg inh inconclusive, VP16 counter inconclusive
COc1ccc(Cl)cc1C(=O)NNC(=S)NC(=O)c1cc(-c2ccccc2)nc2ccccc12	VP16 counter inconclusive
O=C(N/N=C/c1ccc2c(c1)OCO2)c1cc2ccccc2o1	Tau ThT inhib inconclusive
Cc1ccc(-c2cc(C(=O)Nc3ccccc3C)c3ccccc3n2)o1	RORg inh inconclusive, VP16 counter 13µM
CCOc1cccc2cc(-c3nc4sc5c(c4c(=O)[nH]3)CCC(C(C)(C)C)C5)c(=O)oc12 (configuration not stated)	none (no result: RORg inh, VP16 counter)
